Measured values from PubChem BioAssay (NCATS).
Results filed as inconclusive are left out. The source made the active and inactive calls. Calls follow the shape of the dose curve; as a rule, active = well fitted inhibition curve with a large enough effect; inconclusive = small, poorly fitted or top-dose-only effect; inactive = flat fitted curve, though single readings scatter.
Potency is read from the fitted curve at half-maximal effect.

Each compound was assayed on Zika virus NS2B-NS3 protease (linked construct) (assay: Confirmatory screen NINDS AMC qHTS for Zika virus inhibitors (AID 1347152; also: nearly all actives have a fitted effect of over 70% in size;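 as to activity change, negative = inhibition: AMC fluorescence gain from cleaved Bz-Nle-KRR-AMC substrate over 15 min; top concentration of the series differs between compounds; 0% = no-inhibitor control and -100% = no-enzyme control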)). Settings: Purified linked NS2B-NS3, AMC substrate fluorescence; series mostly up to 56.6 µM; activity change, negative = inhibition: at the top concentration.
Excerpt: Assay Submitters (PI): Avindra Nath, Ph.D., National Institute of Neurological Disorders and Stroke (NINDS), Bethesda, MD Radhakrishnan Padmanabhan, Ph.D., Georgetown University (GU), Washington D.C. Zika Virus causes congenital defects, including microcephaly and is associated with Guillain-Barre syndrome, eningoencephalitis and myelitis in infected adult. […] Using a target-based approach, we hope to establish a screening paradigm to uncover novel, cell-active NS2B-NS3 protease (Zika Virus) specific inhibitors from NCATS' collection of small molecules using qHTS. […] Four assay panel was created to identify potential Zika Virus inhibitors. Namely, (1) GU unlinked NS2B-NS3 AMC tagged protease qHTS, (2) GU unlinked NS2B-NS3 Rhodamine tagged protease qHTS, (3) NINDS linked NS2B-NS3 AMC tagged protease qHTS, (4) NINDS linked NS2B-NS3 Rhodamine tagged protease qHTS. Active compounds were re-acquired and re-screened to confirm inhibition. Inhibitors were further screened against various confirmatory and counterscreens in dose response format. Early Translation Branch (ETB) National Center for Advancing Translational Sciences (NCATS), Rockville, MD National Institute of Health (NIH), Bethesda, Maryland
Materials: For the linked assay, Nath lab (NINDS) provided the purified linked NS2B-NS3 protease which is consists of hydrophilic domain of NS2B linked to the NS3 protease domain by a flexible (-[…]-) linker. Control compound aprotinin is obtained from Thermo Scientific (#78432; Waltham, Massachusetts). NS2B-NS3 AMC substrate (Bz-Nle-Lys-Arg-Arg-AMC; Nle-KRR-AMC) purchased from Bachem (#I-1995; Torrance, CA). Ac-VKTGKR-AMC purchased from Genscript or Bachem, Ac-FAAGKR-AMC purchased from Genscript, Ac-GLVKRR-AMC purchased from Genscript, Ac-LKKR-AMC purchased from Genscript. NINDS AMC linked NS2B-NS3 protease qHTS protocol: Briefly, 3 microL of Zika virus linked NS2B-NS3 protease (1 nM for linked final concentration), in assay buffer (10 mM Tris-HCl pH 8.0 with 0.01% Tween 20) was dispensed into a 1,536-well solid-bottom black plate (Greiner Bio One, Monroe, NC). Twenty-three nL of compounds (final concentration range 7.28 nM to 114 microM) or control Aprotinin (final concentration range 3.47 nM to 114 microM) were transferred via Wako Pin-tool (Wako Automation, Richmond, VA). Samples were incubated (room temperature, protected from light) for 15 minutes followed by a 1 microL AMC substrate addition of (final concentration of 10 microM; Km = 18.3 µM). Plates were then read immediately on a ViewLux High-throughput CCD imager (PerkinElmer, Waltham, MA) equipped with standard UV fluorescence optics (340(30) nm excitation, 450(20) nm emission) then incubated (room temperature, protected from light) for 15 minutes (~20% conversion). The change in fluorescence intensity over the 15-minute reaction period was normalized against no-inhibitor and no-enzyme controls and the resulting percent inhibition data were fitted to a 4-parameter Hill equation. Aprotinin was used as the intraplate control.
`N#CC(c1ccc(Cl)cc1)c1c(Cl)cc(-n2ncc(=O)[nH]c2=O)cc1Cl` (configuration not stated) was tested, and the Potency was 21.5 µM (active). For `O=C(Nc1ccccc1)Nc1ccc(-c2ccc(C(=O)[C@H]3CCC[C@H]3C(=O)O)cc2)cc1`, the Potency was 24.1 µM (active). `CC[C@H](C)n1cc(C)c2c(C(=O)NCc3c(C)cc(C)[nH]c3=O)cc(-c3ccc(N4CCNCC4)nc3)cc21` was tested, and the Potency was 27.1 µM (active). `Cc1nc(C(=O)NCC(=O)O)c(O)c2ccc(Oc3ccccc3)cc12` was tested, and the Potency was 21.5 µM (active). For `COc1ccc(-c2ccc3ncc4c(c3c2)n(-c2ccc(N3CCNCC3)c(C(F)(F)F)c2)c(=O)n4C)cn1`, the activity change, negative = inhibition was -9% [at 5.51 µM] (inactive). `O=C1Nc2ccc(I)cc2C1=Cc1cc(Br)c(O)c(Br)c1` was tested, and the “activity change, negative = inhibition” value was -4.68% (inactive). For `N#CC1(c2cccc(C(=O)Nc3cc(Oc4ccc5nc(NC(=O)C6CC6)sc5n4)ccc3F)c2Cl)CC1`, the “activity change, negative = inhibition” value was 9.18% (inactive). In the case of `CCCCC[C@H](O)C=C[C@H]1[C@H](O)CC(=O)[C@H]1CCCCCCC(=O)O`, the “activity change, negative = inhibition” value is reported as 11.7% (inactive). `O=C(Nc1cccc2c(=O)cc(-c3nn[nH]n3)oc12)c1ccc(OCCCCc2ccccc2)cc1` was tested, and the Potency was 5.41 µM (active). For `O=C(O)Cc1cccc(OCCCN(Cc2cccc(C(F)(F)F)c2Cl)CC(c2ccccc2)c2ccccc2)c1`, the Potency was 19.2 µM (active). In the case of `CCOC(=O)[C@H](CCc1ccccc1)N[C@@H](C)C(=O)N1CCCC1C(=O)O` (some centres not stated), the “activity change, negative = inhibition” value is reported as -8.3% (inactive). With `COc1cc(Nc2nc3ccccc3nc2NS(=O)(=O)c2ccc(NC(=O)c3ccc(C)c(OC)c3)cc2)cc(OC)c1` the Potency was 6.98 µM (active). In the case of `CC(C)c1onc(-c2c(Cl)cccc2Cl)c1COc1ccc(C=Cc2cccc(C(=O)O)c2)c(Cl)c1`, the Potency is reported as 24.1 µM (active). With `c1cc(OCCN2CCCCC2)cc(-c2n[nH]c3ccc(-c4ncn[nH]4)cc23)c1` the Potency was 24.1 µM (active). `Fc1ccc(C(c2ccc(F)cc2)N2CCN(CC=Cc3ccccc3)CC2)cc1` was tested, and the “activity change, negative = inhibition” value was -5.36% (inactive). `COc1cc(Cl)cn2c(-c3cccc(NC4CNC4)n3)cnc12` was tested, and the Potency was 27.1 µM (active). With `CCCCOCCOc1nc(-c2ccc(C(=O)O)c(F)c2)sc1C` the Potency was 19.2 µM (active).
